MITF TRPM1 HTS – increases MITF-driven TRPM1 promoter luciferase signal. activation, % at 12.5 µM. 0.75% of 300,000 active. AID 588334. SK-MEL-5 TRPM1-promoter luciferase, 24 h; % of positive control, neutral wells = 0;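 active = mean activation of at least 80% with every replicate also reaching 80%; inconclusive = mean reaches 80% but some replicate falls short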;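 also: 0% = neutral control wells and 100% = parthenolide positive control wells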
HSF1 activator – increases HSF-1 driven luciferase reporter signal; NIH3T3-HGL HSF-1 luciferase reporter, MG132, 8 h; 100% = twice DMSO control signal; activation, % at 9 µM; 1.7% of 300,000 active; AID 504408;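 active = mean replicate activation of at least 50% with a set share of replicates each reaching 50%; inconclusive = only one of those two conditions met; inactive = mean below 50% and too few replicates reaching it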;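 also: 0% = median of the neutral control wells and 100% = twice that signal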
esBAF inh – SWI/SNF esBAF complex inhibition | mouse ES cells, Bmi1-luciferase knock-in reporter, 24 h; 100% = twice the neutral-well signal | 2% of 350,000 active | reporter increase, % at 12.5 µM; in the data active = activation above about 40%; inconclusive = no clear call, values can overlap the other calls;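 also: 0% = median of the plate's neutral control wells and 100% = double that signal; a rise in the Bmi1 reporter signal indicates esBAF inhibition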
Wnt bcat act – activates Wnt/beta-catenin signaling in a reporter cell assay | activation, % at 9.35 µM | activator, plate reader | 1.2% of 300,000 active | AID 743398; in the data active = activation above about 30%, passing the limit was not always enough; inconclusive = no clear call, values can overlap the other calls;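 also: 0% = neutral control wells and 100% = positive control wells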
HSF1 inhib – HSF1 inhibition | NIH3T3-HGL HSE-luciferase, MG132-induced, luminescence 8 h; hits give low values | activity change, negative = inhibition, % at 7.5 µM (by protocol) | 0.77% of 300,000 active | AID 2098;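 active = more than half of replicate wells show activity change below -50%, luminescence cut by over half; inconclusive = some wells, but at most half, below -50%; inactive = no replicate well below -50%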;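 also: luciferase reports HSF-1 transcriptional activity via heat shock element; 0% = median of DMSO wells and -100% = zero luminescence signal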
Starred values were filed as active, the others as inactive; ? = inconclusive; . = no result shown. Compounds with a hit are over-represented: about 3.8% of the library has one in this group of screens.

SMILES	MITF TRPM1 HTS	HSF1 activator	esBAF inh	Wnt bcat act	HSF1 inhib
CSc1nc(C)cc(-c2cc(C(=O)Nc3ccccc3)on2)n1	.	7	.	.	-1
CC(C)(NC(=O)c1cc(Cl)c2ccccc2c1O)C(=O)O	-12	-87	-5	-2	-83*
Cc1ccc(-n2nnc(-c3cc4ccccc4nc3Cl)n2)cc1	.	-2	45*	1	4
N#CCc1nn(-c2ccc(Cl)cc2)c(N)c1C#N	0	-36	.	-1	-17
Cc1occc1-c1nnc(SC(C)C(=O)Nc2ccccc2F)o1 (stereo not given)	58	.	.	42*	.
COc1ccccc1N1CCN(c2ccc3ccccc3n2)CC1	108*	11	-7	23	15
C[C@H](O)C#Cc1ccc2c(c1)O[C@@H](CN(C)C(=O)Nc1ccccc1)[C@H](C)CN([C@H](C)CO)S2(=O)=O	.	.	-1	.	.
O=C(COc1ncnc2ccccc12)c1ccc(Cl)cc1	27	25	?	10	17
CC(C)Cn1cnc2c(SCc3ccccc3Cl)nc(N)nc21	26	.	55*	1	.
Fc1ccc(-n2nnc(-c3cccnc3)n2)cc1	62	40	62*	32*	18
Cc1cc(C(=O)CSc2nnc3ccccn23)c(C)n1-c1ccccc1	-77	-85	.	.	-81*
CN(C)S(=O)(=O)c1cccc(C(=O)N2CCN(Cc3ccccc3)CC2)c1	12	-5	-5	-4	-3
O=C(N/N=C/c1cccc([N+](=O)[O-])c1)c1ccc2c(c1)OCCO2	.	3	44*	40*	5
O=C(c1ccccc1)c1cnc(Nc2ccccc2Cl)s1	98*	31	55*	.	7
COc1ccc(S(=O)(=O)N(C)C[C@@H]2Oc3ccc(N(C)C)cc3CC(=O)N([C@H](C)CO)C[C@H]2C)cc1	.	.	4	.	.
O=C(Nc1cccc(NC(=O)c2cccs2)c1)c1ccc([N+](=O)[O-])o1	-97	78*	12	12	60
C[C@@H]1CCCCO[C@@H](CN(C)S(=O)(=O)c2ccc(F)cc2)[C@H](C)CN([C@H](C)CO)C(=O)c2cc(NS(=O)(=O)c3ccccc3)ccc2O1	.	.	-1	.	.
O=C(C[C@H]1CC[C@@H]2[C@H](COC[C@H](O)CN2C(=O)c2cccnc2)O1)Nc1ccc(-c2ccccc2)cc1	.	.	6	.	.
COc1cccc(C(=O)Nc2cccc3cccnc23)c1OC	25	17	43*	.	7
COc1ccc(NC(=O)N(C)C[C@H]2OCCCC[C@H](C)Oc3ccc(N(C)C)cc3C(=O)N([C@H](C)CO)C[C@H]2C)cc1	.	.	-1	.	.
C[C@H](CO)N1C[C@H](C)[C@@H](CN(C)Cc2ccc(-c3ccccc3)cc2)Oc2c(cccc2N(C)C)C1=O	.	.	-3	.	.
COc1cccc(NC(=O)N2C[C@H](O)COC[C@H]3O[C@H](CC(=O)NC4CCC4)CC[C@@H]32)c1	.	.	4	.	.
CC(C)(C)c1ccc(C(=O)OCC(=O)Nc2sc3c(c2C#N)CCC3)cc1	14	-51	.	-1	-37
COc1ccc(N(CC(=O)NCc2ccc(F)cc2)C(=O)Cn2nnc(-c3ccc(C)o3)n2)cc1OC	-5	-90	-5	-1	-87*
CCCc1cc(=O)oc2c(C)c(OCC(=O)NCCCn3ccnc3)ccc12	-7	6	-7	-1	3
SMILES	MITF TRPM1 HTS	HSF1 activator	esBAF inh	Wnt bcat act	HSF1 inhib
COc1ccc(/C=C/C2=Nc3ccccc3NC(C)(C)C2)cc1OC	?	12	44*	40*	-4
C[C@H](CO)N1C[C@H](C)[C@H](CN(C)S(=O)(=O)c2ccc(Cl)cc2)Oc2ccc(NC(=O)C3CC3)cc2C1=O	.	.	-2	.	.
CC(/C=N/NC(=O)c1sc(N)nc1C)=C\c1ccccc1	120*	75*	.	?	44
N#Cc1cc(C#N)c(N2CCN(c3ccccn3)CC2)nc1N	98*	47	.	30	40
CCOc1ccc(C2=NNC(c3cccs3)=Nc3ccc(OC)cc32)cc1OCC	-1	7	-3	-4	5
O=C(C[C@H]1CC[C@@H]2[C@H](COC[C@H](O)CN2Cc2cc(F)ccc2F)O1)NCc1ccc(F)cc1	.	.	-8	.	.
C[C@H]1CN([C@@H](C)CO)S(=O)(=O)c2ccc(-c3cccc(C#N)c3)cc2O[C@H]1CN(C)Cc1cccc(F)c1	.	.	-1	.	.
O=C(Nc1ccc(-c2nc3ncccc3o2)cc1)c1ccc(Br)o1	30	22	36	21	11
COc1ccccc1-c1cc(-c2ccc(C)cc2)nc(SCc2nnc(-c3ccccc3)o2)c1C#N	.	-5	-1	-5	-7
CCNC(=O)c1c(O)c2ccccc2[nH]c1=O	29	-15	8	-10	1
C[C@@H]1CN([C@H](C)CO)C(=O)c2cc(NC(=O)CCC(F)(F)F)ccc2O[C@@H](C)CCCCO[C@H]1CN(C)Cc1ccccc1	.	.	-2	.	.
Cc1ccc(-n2c(C)cc(/C=c3/sc4nc5ccccc5n4c3=O)c2C)cc1	.	-85	.	.	-82*
Cc1ccc(NC(=O)COC(=O)c2ccc3c(c2)OCO3)cc1S(=O)(=O)N1CCCCC1	-6	56*	.	-12	18
COc1ccc2[nH]c(-c3ccc(C)cc3)cc(=O)c2c1	-47	20	-55	.	2
Cc1cccc(/C=N/NC(=O)CN2CCCCCCC2)c1	-10	-82	.	0	-76*
O=C(c1cc2ccccc2[nH]1)N1O[C@@H]2C=C[C@H]1C2	0	.	42*	?	.
O=C(O)c1ccc(/C=N/N2CCN(c3ccccc3)CC2)cc1	35	22	42*	6	8
CCC(=O)Nc1ccc(NC(=O)CSc2nnnn2C(C)C)cc1	-10	-7	0	.	-2
c1ccc2oc(SCc3nc4ccccc4s3)nc2c1	60	67*	.	.	34
COc1cc(/C=C/C(=O)OCC(=O)NCCCc2ccccc2)cc(OC)c1OC	-4	.	8	-2	.
Cn1c(CNc2cccc(Cl)c2)nnc1SCC#N	-19	73*	.	-1	27
O=C(Cc1ccccc1F)Nc1nc(-c2cccs2)cs1	45	66*	.	30	52
COc1cc(/C=C2\CCCc3c2nc2ccccc2c3C(=O)O)cc(Br)c1O	-7	-1	-2	0	-2
Cc1[nH]n(-c2cccc(Cl)c2)c(=O)c1C=NCc1ccco1	105*	.	.	8	.
COC(=O)c1sc(NC(=O)/C=C/c2ccc(C)o2)nc1C	48	57*	.	12	28
SMILES	MITF TRPM1 HTS	HSF1 activator	esBAF inh	Wnt bcat act	HSF1 inhib
Cc1cc(NC(=O)CSc2nc3c(C)ccc(C)c3cc2C#N)no1	5	20	2	0	9
COc1ccc(Nc2oc(COc3ccc(Cl)cc3)nc2C#N)cc1	-27	30	.	-6	11
COc1ccc(/C=C2/C(=O)N(c3ccccc3)N=C2C)cc1OC	.	-7	-10	0	-1
COc1ccc(-c2c(C)c3ccc(OCC(C)=O)cc3oc2=O)cc1	.	35	68*	27	14
O=C(Nc1ccc(Cl)c(Cl)c1)c1ccc2c(c1)OCO2	.	88*	10	15	64
COc1ccc(Cc2nc3ccc(C(=O)N(C)Cc4nccs4)cc3o2)cc1OC	-8	-12	-2	-2	-1
